Among the data in PubChem BioAssay (NCI) are growth inhibition values, retold here.

About 79,000 compounds went through this panel and 15% of them were active in at least one assay; those are over-represented in the sample as a whole. A number with no mark means an inactive call. The source made the active and inactive calls. Cut-off read from the data, not from the text of the source: active = growth inhibition above about 70%; inactive = the rest.

A short description of the assay: NCI Yeast Anticancer Drug Screen. Data for the sgs1 strain (AID 173).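 Note: 0% = growth of vehicle-only control cultures.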 Conditions: S. cerevisiae sgs1 mutant, hits give high values. On the procedure: Growth inhibition of yeast strains with defined genetic alterations is measured as a screen for potential anti-cancer activity. Selected strains with alterations in DNA damage repair or cell cycle control were exposed to compounds and growth inhibition was measured relative to vehicle treated controls. The strain used in this assay is sgs1

Regarding `O=C1CSc2cc([N+](=O)[O-])ccc2N1`, the growth inhibition reads like this: (at 1.2 µM) 19%; (at 3.7 µM) 19%; (at 11.0 µM) 17%; (at 33.0 µM) 36%; (at 100.0 µM) 11%.
Regarding `CCN(CC)CCNc1ccc([N+](=O)[O-])c2nc3ccc(OC)cc3c(N)c12`, the growth inhibition by setting is: (at 1.2 µM) -8%; (at 3.7 µM) -9%; (at 11.0 µM) -16%; (at 33.0 µM) 10%; (at 100.0 µM) 82% (active).
On the same counts, the results for `Cn1c2ccccc2c(=O)c2cc(NC(=O)CCCCC(=O)Nc3ccc4c(c3)c(=O)c3ccccc3n4C)ccc21` are -5%, -6%, -6%, 4% and 49%.
In the case of `Cc1cc2c(cc1C(=O)CCC(=O)O)CC1(C2)Cc2cc(C)c(C(=O)CCC(=O)O)cc2C1`, the growth inhibition reads like this: (at 1.2 µM) 2%; (at 3.7 µM) 7%; (at 11.0 µM) 14%; (at 33.0 µM) 33%; (at 100.0 µM) 69%.
The like results for `COc1ccc(/C(C)=N/OC(=O)c2c(-c3ccccc3Cl)noc2C)cc1CN1CCOCC1` were, in that order, -30%, -29%, -19%, 30% and 78% (active).
For `CC(=O)[O][Bi]([c]1ccccc1)[c]1ccccc1`, the growth inhibition is, setting by setting: (at 1.2 µM) 28%; (at 3.7 µM) 30%; (at 11.0 µM) 46%; (at 33.0 µM) 88% (active); (at 100.0 µM) 95% (active).
On the same counts, the results for `O=C(NCCCCCCCN1CCCCCCC1)C(C1CCCCC1)C1CCCCC1` are 59%, 67%, 95% (active), 98% (active) and 99% (active).
The like results for `FC(F)(F)c1cc(NC(=S)N2c3ccccc3-n3cccc3C2c2cccnc2)cc(C(F)(F)F)c1` (stereo not given) were, in that order, -8%, -3%, -2%, -2% and 1%.
